Laboratory results: PubChem BioAssay (NCI)
This is part of a sample that, as a whole, favours compounds with a hit. Of some 83,000 tested, about 20% had one in any assay.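 Single-concentration screen, 48 h exposure, 96-well plates. Endpoint: percent growth. Below 10 = active.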 A number with no mark means an inactive call. Calls of active or inactive are those of the source.

Assays:
Assay in all cases: NCI-60 one-dose screen, 48 h (100 = growth as untreated, 0 = no growth, -100 = all killed)
Settings in all cases: 10 µM unless noted
[1] = test system: SK-MEL-2 melanoma
[2] = test system: EKVX NSCLC
[3] = test system: SN12C renal
[4] = test system: UO-31 renal
[5] = test system: TK-10 renal
[6] = test system: ACHN renal
[7] = test system: CAKI-1 renal
[8] = test system: A498 renal
[9] = test system: CCRF-CEM leukemia
[10] = test system: MOLT-4 leukemia

| Structure (SMILES) | growth [1] | growth [2] | growth [3] | growth [4] | growth [5] | growth [6] | growth [7] | growth [8] | growth [9] | growth [10] |
| --- | --- | --- | --- | --- | --- | --- | --- | --- | --- | --- |
| COCCNc1ccc2c3c(cccc13)C(=O)N(CCN(C)C)C2=O | -12.6% (active) | 22.5% | 24.7% | 10.6% | 20.5% | 11.9% | -21.4% (active) | 26.5% | 8.36% (active) | -6.43% (active) |
| Nc1nc2ncc(CCNc3ccc(C(=O)O)cc3)nc2c(=O)[nH]1 | 96.3% | 120% | 106% | 86.6% | 103% | 110% | 98.3% | 120% | 87.9% | 75.5% |
| COc1ccc(-c2cc(NC(=O)Nc3ccc4ncsc4c3)no2)cc1 | 112% | 95.9% | 96.3% | 106% | 104% | 99.6% | 91% | 100% | 106% | 96.1% |
| COc1ccc(-c2nc3ccc(-c4nc5ccc(N6CCN(c7ccccc7)CC6)cc5[nH]4)cc3[nH]2)cc1OC | 89% | 40.1% | 52% | 99.6% | 12.4% | 44.8% | 65.3% | 88.4% | 6.07% (active) | -5.57% (active) |
| O=C(/C=C/c1cc(CN2CCOCC2)c(O)c2ncccc12)c1cc(CN2CCOCC2)c(O)c2ncccc12 | 20.7% | 23.5% | 26.1% | 11.1% | 22.1% | 9.19% (active) | 14.1% | 32.4% | 26.9% | 31.1% |
| O=C(N(c1ccccc1)c1ccccc1)n1ccc2nc(Cl)nc(Cl)c21 | 58.6% | 63.3% | 53.8% | 57.1% | 73.7% | 65.2% | 53.4% | 81% | 16% | 37.1% |
| CCCc1cc(=O)n2c(C(=O)Nc3ccc(F)cc3)c(C(=O)Nc3ccc(F)cc3)sc2n1 | 70.7% [30 µM] | 62.5% [30 µM] | 65.7% [30 µM] | 19.3% [30 µM] | 38.9% [30 µM] | 48.4% [30 µM] | 44.3% [30 µM] | 139% [30 µM] | 77.1% [30 µM] | 97.9% [30 µM] |
| COc1cc2nc(N3CCCC3)nc(NCCc3ccccc3)c2cc1OC | 103% | 59.5% | 75.9% | 69.2% | 98.3% | 85.7% | 80.5% | 83.1% | 0.115% (active) | -2.23% (active) |
| CCC([N+](=O)[O-])S(=O)(=O)c1ccc(C)cc1 (stereo not given) | 107% | 110% | 95.3% | 82% | 102% | 104% | 80% | 103% | 99% | 117% |
| O=C1c2ccccc2C(=O)c2c(N=Nc3[nH]c(=S)[nH]c3O)cccc21 | 24.4% | 41.6% | 35.3% | 26.9% | 54.1% | 41.4% | 20.6% | -6.1% (active) | 14.1% | 16% |
| COc1cccc(-c2nc3sccn3c2-c2ccnc(NCCNS(=O)(=O)c3ccc(F)cc3)c2)c1 | 21.3% | 28.2% | 27.1% | 16.7% | 46.5% | 13% | 18.4% | 18.2% | 14.2% | 7.99% (active) |
| COc1cc(/C=C/c2cc(O)c3cc(C(C)=O)c(=O)oc3c2)cc2c1O[C@]1(C)CC[C@@H](O)C(C)(C)[C@H]1C2 | 50.1% | 59.3% | 64.7% | -42.8% (active) | 97.9% | 40.9% | 29.8% | -51.5% (active) | 22.1% | -5.7% (active) |
| O=C(O)c1ccc(NC(=O)c2ccc(-c3cccc([N+](=O)[O-])c3)o2)cc1 | 102% | 93.6% | 93.2% | 77.8% | 102% | 104% | 88% | 110% | 106% | 109% |
